About 83,000 compounds went through this panel and 20% of them were active in at least one assay; those are over-represented in the sample as a whole.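 The endpoint reported here, percent growth, reads 100 for growth as untreated, 0 for no net growth and -100 for all cells dead.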 Active and inactive are the calls of the source.
Test system: U251 CNS
Experiment: NCI-60 one-dose screen, 48 h (100 = growth as untreated, 0 = no growth, -100 = all killed)
Settings: 10 µM unless noted
Procedure: Growth inhibition of the U251 human tumor cell line is measured as a screen for anti-cancer activity. Cells are grown in 96 well plates and exposed to the test compound for 48 hours. Compounds are tested at a single concentration, which is 10^-5 M for most compounds. The reported endpoint is percent growth (GI% or GIPRCNT), where numbers from 0 - 100% represent growth inhibition, and numbers from -100% - 0 represent cell death. For example, a value of 40 represents 60% growth inhibition. A value of 0 means no net growth occurred over the course of the experiment. A value of -40 indicates 40% of cells at the beginning of the experiment died by the end of the experiment. A value of -100 means all cells are dead at the end of the experiment.
NCI-60 Human Tumor Cell Lines Screen was performed using the standard one-dose NCI protocol, which is described in more detail at https://dtp.cancer.gov/discovery_development/nci-60/default.htm.
Compounds with GIPRCNT values below 10 were considered active. Activity score was based on GIPRCNT using the following formula: […]
Score is 0 for GIPRCNT values of 100 or above, 50 for GIPRCNT values of 0, and 100 for GIPRCNT values of -100.

| SMILES | growth |
| --- | --- |
| COc1ccc(-c2ccc(-c3ccc(-c4ccc(C(=N)N)cc4)s3)s2)cc1OC | 46.4% (inactive) |
| Cc1[nH]c2ccc(F)cc2c1CCNC(=O)C1CCN(C(=O)c2ccccc2)C1 (stereo not given) | 92.8% [25 µM] (inactive) |
| Cc1cc(N/N=C/c2nc(-c3ccc(Br)cc3)oc2C)c2cc(Br)ccc2n1 | -9.51% (active) |
| COc1cccc(CC(C)=C(c2ccc(OCCN3CCCCC3)cc2)c2ccc(OCCN3CCCCC3)cc2)c1 | -83.7% (active) |
| O=[N+]([O-])c1ccc(-c2cn(-c3ccccc3)c(-c3ccccc3)n2)cc1 | 58.6% (inactive) |
| N/C(=N\C(N)=N\c1nc2ccccc2s1)c1ccncc1 | 71% (inactive) |
| COc1cc(Nc2nc(N[C@H]3CCCC[C@@H]3N)nc3cc[nH]c(=O)c23)cc(OC)c1 | 44.3% (inactive) |
| Cc1cc(N/N=C/c2nc(-c3ccc(Br)cc3)oc2C)c2cc(Cl)ccc2n1 | 13.9% (inactive) |
| CCOC(=O)c1c(/N=C2\SC(=O)/C(=C\C(=O)OC)N2NC)sc2c1CCN(C(=O)OCC)C2 | 101% (inactive) |
| COc1ccc(Nc2[nH]n3c(=O)cc(-c4ccccc4)nc3c2C(=O)Nc2ccc(C)cc2)c(OC)c1 | 60.3% (inactive) |
| O=C(NNC(=O)N1c2ccccc2C=Cc2ccccc21)c1ccc2ccccc2c1 | 92.6% (inactive) |
| O=S(=O)(NCCNc1nccc(-c2c(-c3ccc(F)cc3)nc3sccn23)n1)c1ccc(F)cc1 | 79.8% (inactive) |
| COc1ccc(Nc2ncccc2C(=O)NCc2cn(Cc3cccc(Oc4ccccc4)c3)nn2)cc1 | 46.2% (inactive) |
| O=C1c2c(Cl)c(Cl)c(Cl)c(Cl)c2C(=O)C2(Cl)CC=CCC12Cl (stereo not given) | -30.2% (active) |
| COc1ccc(Nc2nc(N)nc3c2CCN(Cc2ccc(OC)cc2OC)C3=O)cc1 | 75.4% (inactive) |
| COc1cc(/C=C/C(=O)c2c(C)nc3ccccc3c2C)ccc1OCCCCOc1cc2c(cc1OC)C(=O)N1CCC[C@H]1C=N2 | -97.8% (active) |
| Cc1ccc(S(=O)(=O)NCCNc2nccc(-c3c(-c4ccc(O)cc4)nc4sccn34)n2)cc1 | 104% (inactive) |
| CC[N+](CC)=c1cc2oc3cc(N(C)C)ccc3nc-2cc1C | 1.74% (active) |
| C=C1C(=O)O[C@H]2[C@H]1CC/C(Cn1cc(CNC(=O)Cc3cn(C(=O)c4ccc(Cl)cc4)c4ccc(OC)cc34)nn1)=C\CC[C@@]1(C)O[C@@H]21 | 14.2% (inactive) |
| O=C(c1c[nH]c(=O)c(-c2ccccc2)c1)c1ccccc1O | 89.2% (inactive) |

| SMILES | growth |
| --- | --- |
| O=C(Nc1ccncc1)C(=O)c1cn(S(=O)(=O)c2ccccc2F)c2ccccc12 | 30.7% (inactive) |
| C/C(=N/NC(=S)Nc1ccccc1)c1nc2ccc(Cl)cc2[nH]1 | -44.2% (active) |
| C=C[C@@H]1C[C@H](O)Cc2cc(F)ccc2N1 | 93.3% (inactive) |
| CN1CCN(Cc2ccc(NC(=O)c3nc4ccc5[nH]ncc5c4c4c3CCC4)cc2C(F)(F)F)CC1 | -93.7% (active) |
| OB(O)c1cccc(-c2nc3ccc4[nH]ncc4c3c3c2CCCC3)c1F | 50.6% (inactive) |
| S=C1CC(=S)NC(=S)N1 | 103% (inactive) |
| Cc1ccc(Nc2nnc(-c3ccc(Cl)cc3)o2)c(C)c1 | 83.8% (inactive) |
| Oc1ccccc1/C=N/NC(=S)NC1CC2C=CC1C2 (stereo not given) | 59.4% (inactive) |
| COc1ccc(Nc2nn3c(C)cc(C)nc3c2C(=O)Nc2ccc(C)cc2)c(OC)c1 | 94.8% (inactive) |
| Nc1cc2c(cc1C(=O)c1cccc(F)c1)OCCO2 | 94% (inactive) |
| COc1ccc(-c2c(N)n[nH]c2-c2cc(OC)c(OC)c(OC)c2)cc1 | 23.5% (inactive) |
| C=C1C(=O)O[C@H]2[C@H]1CC/C(Cn1cc(-c3cccc(Cl)c3)nn1)=C\CC[C@@]1(C)O[C@@H]21 | -71.1% (active) |
| O=C(O)Cc1cccc(=O)c(O)c1C(=O)O | 109% (inactive) |
| COc1ccc2cc(-c3ccc(-c4ccc(C(=N)N)cc4)s3)ccc2c1 | 101% (inactive) |
| CCC(=O)OC1=CN2C(=NC(c3ccc(N)cc3)=CC2c2cc(OC)c(OC)c(OC)c2)S1 (stereo not given) | 46.3% (inactive) |
| CCCCN(CCCC)C(=O)CC | 120% (inactive) |
| COc1ccc(-c2[nH]nc(N)c2-c2cc(OC)c3c(c2)OCO3)cc1 | 54.7% (inactive) |
| C=C(C)[C@@H]1C[C@@H]2Cc3cc(F)ccc3N1O2 | 89.5% (inactive) |
| CN(C[C@H]1Cc2c(cccc2N2CCN(c3ncccn3)CC2)CN1)[C@H]1CCCc2cccnc21 | 24.1% (inactive) |
| CCCCOc1ccc(/C=C2/SC(N3CCCC3)=NC2=O)cc1 | 84.6% (inactive) |

Reference: PubChem BioAssay (NCI)
